From the OligoGym collection
Also: reference of the scale not given here.

What follows are sequences tested against C2orf76 (assay: pooled miR-30 sensor sort-seq; sequence = guide strand). Conditions: shRNA.
TGTAGTTCTTATAATCTTCTTC gave a sensor-assay potency score (higher = more potent) of 0.298.
TTTCAGAGTGCTGTCTTCTTTC gave a sensor-assay potency score (higher = more potent) of 0.204.
For TTCGTCATCTTCCAAACTCAAC, the sensor-assay potency score (higher = more potent) was -1.74.
Sequence TATCTTGCTTTAGAAATACGAT has a sensor-assay potency score (higher = more potent) of -1.11.
In the case of TTTCACTGGCGATTCCAGCTGC, the sensor-assay potency score (higher = more potent) is reported as 0.205.
With TTTGTAGTTCTTATAATCTTCT the sensor-assay potency score (higher = more potent) was -0.217.
For TTTGTCTTTGATTTATGTGCTT, the sensor-assay potency score (higher = more potent) was -0.117.
TATAATTTCTGAATGGTGGTGG gave a sensor-assay potency score (higher = more potent) of 1.01.
TTGTCTTTGATTTATGTGCTTG gave a sensor-assay potency score (higher = more potent) of -0.405.
With TCTTCTTTCAGCAGGAGTCTTT the sensor-assay potency score (higher = more potent) was -0.508.
TAAAGGGATATCTTGCTTTAGA was tested, and the sensor-assay potency score (higher = more potent) was -0.915.

The sequences below were run against C2orf79 in the same assay as above. Conditions: shRNA.
Work on TATTGTACCAGGACCTGCGGCT yielded a sensor-assay potency score (higher = more potent) of -0.203.
TAACACCAAGTATTGTACCAGG showed a sensor-assay potency score (higher = more potent) of -0.742.
With TAGATCCTTTCGTAACACCAAG the sensor-assay potency score (higher = more potent) was -1.46.
TCTTCTGTTGCAGGGTCTCGGC showed a sensor-assay potency score (higher = more potent) of -1.21.
TTGCTCAAGCCACAGCATGTGG was tested, and the sensor-assay potency score (higher = more potent) was -1.1.
Sequence TTTAGGGTGGTCTCATCTGGGG has a sensor-assay potency score (higher = more potent) of -0.919.
TTAGGGTGGTCTCATCTGGGGC was tested, and the sensor-assay potency score (higher = more potent) was -1.64.
With TTCTGTTGCAGGGTCTCGGCCA the sensor-assay potency score (higher = more potent) was -0.447.
With TTGTGATAGATCCTTTCGTAAC the sensor-assay potency score (higher = more potent) was -1.71.
In the case of TTCGTAACACCAAGTATTGTAC, the sensor-assay potency score (higher = more potent) is reported as -0.56.
TTTCGTAACACCAAGTATTGTA gave a sensor-assay potency score (higher = more potent) of 0.279.
For TACAAGTGGCGATATTCTCTGG, the sensor-assay potency score (higher = more potent) was -0.432.
